According to PubChem BioAssay (EPA / NIEHS):
The source made the active and inactive calls. How the source made its calls: active means hit-call score of the fitted dose curve at least 0.9, where 1 is the maximum; inactive means score below 0.9.

read-out: Fatty acid synthase (Homo sapiens) (UniProt P49327); experiment: LTEA_HepaRG_FASN: Life Technologies and Expression Analysis (LTEA) Assay for Fatty Acid Synthase (FASN) using HepaRG (AID 2283448); details: mRNA level, 48 h; actives raise or lower the signal;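 on AC50: differentiated human HepaRG liver cells in serum-free induction medium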
How it was run: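 HepaRG, 48 h exposure, 8-pt half-log series top 100 uM, 0.5% DMSO vehicle, duplicates. Readout: FASN transcript by Fluidigm qRT-PCR; housekeeping-normalized; bidirectional curve fit vs DMSO baseline.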

Sequence of Fatty acid synthase (Homo sapiens) (P49327 whole entry, looked up): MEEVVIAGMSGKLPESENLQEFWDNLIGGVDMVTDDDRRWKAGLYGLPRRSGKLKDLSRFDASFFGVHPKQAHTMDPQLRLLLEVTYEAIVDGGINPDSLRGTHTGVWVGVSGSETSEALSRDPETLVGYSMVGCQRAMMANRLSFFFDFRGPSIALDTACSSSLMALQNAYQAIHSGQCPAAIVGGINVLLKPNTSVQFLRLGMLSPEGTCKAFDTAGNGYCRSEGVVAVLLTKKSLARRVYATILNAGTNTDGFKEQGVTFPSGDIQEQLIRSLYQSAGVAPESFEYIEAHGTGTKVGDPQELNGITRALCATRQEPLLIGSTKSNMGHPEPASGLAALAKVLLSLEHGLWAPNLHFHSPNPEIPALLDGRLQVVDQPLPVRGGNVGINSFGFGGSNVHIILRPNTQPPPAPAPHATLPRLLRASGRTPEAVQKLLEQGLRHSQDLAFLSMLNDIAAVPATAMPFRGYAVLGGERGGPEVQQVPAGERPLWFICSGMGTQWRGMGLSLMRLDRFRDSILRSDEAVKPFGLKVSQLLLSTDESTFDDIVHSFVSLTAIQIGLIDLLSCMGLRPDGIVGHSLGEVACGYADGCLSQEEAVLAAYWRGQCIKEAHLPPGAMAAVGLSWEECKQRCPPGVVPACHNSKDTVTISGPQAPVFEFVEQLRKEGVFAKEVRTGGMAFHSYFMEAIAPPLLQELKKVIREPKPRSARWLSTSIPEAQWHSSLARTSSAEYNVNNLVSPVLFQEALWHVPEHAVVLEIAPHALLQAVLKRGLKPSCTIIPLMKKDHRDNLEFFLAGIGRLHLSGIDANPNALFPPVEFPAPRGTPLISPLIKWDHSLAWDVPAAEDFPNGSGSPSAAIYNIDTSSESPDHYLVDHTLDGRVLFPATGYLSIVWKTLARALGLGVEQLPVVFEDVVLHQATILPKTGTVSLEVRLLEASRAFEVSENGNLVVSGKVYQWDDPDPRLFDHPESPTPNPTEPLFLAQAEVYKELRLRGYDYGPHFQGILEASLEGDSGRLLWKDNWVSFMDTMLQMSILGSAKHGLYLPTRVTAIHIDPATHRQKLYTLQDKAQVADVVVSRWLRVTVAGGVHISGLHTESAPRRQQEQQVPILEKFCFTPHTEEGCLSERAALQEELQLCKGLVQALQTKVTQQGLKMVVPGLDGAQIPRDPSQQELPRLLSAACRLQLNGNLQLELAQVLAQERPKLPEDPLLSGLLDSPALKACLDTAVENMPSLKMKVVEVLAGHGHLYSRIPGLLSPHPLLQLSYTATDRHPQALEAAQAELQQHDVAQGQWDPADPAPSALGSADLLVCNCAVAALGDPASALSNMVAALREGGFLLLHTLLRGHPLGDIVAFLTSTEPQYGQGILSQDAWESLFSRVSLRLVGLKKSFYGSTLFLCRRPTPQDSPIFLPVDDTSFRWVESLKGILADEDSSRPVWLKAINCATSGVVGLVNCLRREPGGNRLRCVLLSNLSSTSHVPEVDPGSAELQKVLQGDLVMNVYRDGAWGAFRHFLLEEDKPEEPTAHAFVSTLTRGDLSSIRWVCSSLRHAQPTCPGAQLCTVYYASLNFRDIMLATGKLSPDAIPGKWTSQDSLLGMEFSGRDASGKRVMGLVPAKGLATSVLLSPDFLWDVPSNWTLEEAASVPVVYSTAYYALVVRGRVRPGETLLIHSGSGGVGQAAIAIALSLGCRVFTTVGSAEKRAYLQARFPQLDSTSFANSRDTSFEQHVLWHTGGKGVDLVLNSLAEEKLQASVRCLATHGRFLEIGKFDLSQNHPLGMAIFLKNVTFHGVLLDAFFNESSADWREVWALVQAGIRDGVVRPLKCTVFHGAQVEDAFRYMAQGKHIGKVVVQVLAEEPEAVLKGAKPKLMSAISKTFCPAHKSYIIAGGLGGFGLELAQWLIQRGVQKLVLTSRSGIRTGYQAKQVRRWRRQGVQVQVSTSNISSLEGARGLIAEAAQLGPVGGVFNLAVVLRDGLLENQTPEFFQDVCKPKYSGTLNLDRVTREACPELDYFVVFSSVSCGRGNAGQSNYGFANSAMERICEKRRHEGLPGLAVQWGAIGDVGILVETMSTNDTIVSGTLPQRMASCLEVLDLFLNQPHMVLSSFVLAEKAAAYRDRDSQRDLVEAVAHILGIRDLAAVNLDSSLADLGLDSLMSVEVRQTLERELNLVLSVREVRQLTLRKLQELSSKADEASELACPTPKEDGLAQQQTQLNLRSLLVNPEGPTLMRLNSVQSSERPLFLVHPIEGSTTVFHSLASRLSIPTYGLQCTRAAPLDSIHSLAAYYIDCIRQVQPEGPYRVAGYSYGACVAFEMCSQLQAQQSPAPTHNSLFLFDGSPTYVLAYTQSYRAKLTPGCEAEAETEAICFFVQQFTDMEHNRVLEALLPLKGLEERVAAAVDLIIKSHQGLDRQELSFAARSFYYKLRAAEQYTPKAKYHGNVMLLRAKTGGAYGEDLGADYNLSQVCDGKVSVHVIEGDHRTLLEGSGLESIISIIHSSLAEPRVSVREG

Structure (SMILES) | outcome | AC50
O=C=NCCCCCCN=C=O | inactive | 
CCN(Cc1cccnc1)C(=O)c1cccc(Cl)c1[C@]1(C)C(=O)N(Cc2ccc(OC)cc2OC)c2ccc(Cl)cc21 |  | 5.5 µM (active)
O=C(O)c1ccccc1C(=O)OCc1ccccc1 | inactive | 
CCOC(=O)O[C@H](C)OC(=O)c1ccc2c(c1)cc(C(=O)NC1CCN(C(C)C)CC1)n2Cc1cc(-c2ccc(Cl)s2)on1 | inactive | 
CCCCCc1ccc(N)cc1 | inactive | 
CN(C)C(=O)C1(N2CCCCC2)CCN(CC[C@@]2(c3ccc(Cl)c(Cl)c3)CN(C(=O)c3ccccc3)CCO2)CC1 |  | 61 µM (active)
CC1(C)NC(=O)N(c2ccc([N+](=O)[O-])c(C(F)(F)F)c2)C1=O | inactive | 
CCN(Cc1cccc(S(=O)(=O)O)c1)c1ccc(C(=C2C=CC(=[N+](CC)Cc3cccc(S(=O)(=O)O)c3)C=C2)c2ccccc2S(=O)(=O)[O-])cc1 | inactive | 
Cc1ncc(CO)c(CO)c1O | inactive | 
CCCCCCCCCC(=O)O | inactive | 
OCCO | inactive | 
NCc1cccc(C2CCN(C(=O)c3ccc(C#Cc4ccccc4F)o3)CC2)c1 |  | 50 µM (active)
Cc1cccc2ccccc12 | inactive | 
CC(O)CC(C)(C)O (configuration not stated) | inactive | 
Cc1cc(F)ccc1-c1cc(N2CC[C@@H](O)[C@H]2CO)ncc1N(C)C(=O)C(C)(C)c1cc(C(F)(F)F)cc(C(F)(F)F)c1 | inactive | 
CCCCCCCCCCCO | inactive | 
c1ccc2ccccc2c1 | inactive | 
Cc1ccc(C(C)C)cc1 | inactive | 
c1ccc(C[n+]2cccc3ccccc32)cc1 |  | 50 µM (active)

Structure (SMILES) | outcome | AC50
O=C1O[C@H]([C@@H](O)CO)C(O)=C1O | inactive | 
CCCOC(=O)c1cc(O)c(O)c(O)c1 | inactive | 
CCCC(=O)OCCC(C)C | inactive | 
Oc1ccccc1 | inactive | 
Cc1cn([C@H]2C[C@H](N=[N+]=[N-])[C@@H](CO)O2)c(=O)[nH]c1=O | inactive | 
CC/C(=C(/CC)c1ccc(O)cc1)c1ccc(O)cc1 |  | 50 µM (active)
O=c1ccc2ccccc2o1 | inactive | 
COc1ccc2cc(S(=O)(=O)N[C@H](CC(=O)N[C@H](Cc3ccc(CN4[C@H](C)CCC[C@@H]4C)cc3)C(=O)N(C)C(C)C)c3ccc4c(c3)OCO4)ccc2c1 | inactive | 
O=CCCCC=O | inactive | 
CN(C)c1ccc(C(=C2C=CC(=[N+](C)C)C=C2)c2ccc(N(C)C)cc2)cc1 |  | 3.9 µM (active)
O=c1[nH]sc2ccccc12 | inactive | 
COc1cc(C(=O)NC2CCN(C)CC2)ccc1Nc1ncc2c(n1)N(C1CCCC1)CC(F)(F)C(=O)N2C |  | 46.5 µM (active)
Cc1occc1C(=O)Nc1ccc(C(=O)N2CCC(F)(F)/C(=C\C(=O)N3CCC(N4CCCCC4)CC3)c3ccccc32)cc1 |  | 19.4 µM (active)
CC(C)(C)c1csc(-c2cc3cc(OCc4ccccc4CC(=O)O)ccc3o2)n1 |  | 84 µM (active)
CC1=CC(=O)/C(=C(/C)O)C(=O)O1 | inactive | 
CC[C@@H]1C[C@H](N(Cc2cc(C(F)(F)F)cc(C(F)(F)F)c2)C(C)=O)c2cc(C(F)(F)F)ccc2N1C(=O)OC(C)C | inactive | 
CN(C[C@@H](CC[N+]12CCC(C3CCCCC3)(CC1)CC2)c1ccc(Cl)c(Cl)c1)C(=O)c1cc(C(F)(F)F)cc(C(F)(F)F)c1 |  | 13 µM (active)
O=C(O)c1ccccc1-n1cc(C(=O)O)c(=O)c2cc(Nc3c(F)cc(F)cc3Cl)c(Cl)cc21 | inactive | 
